Assay [1] can be described thus: Confirmation and Secondary Assay for Modulators of Hemoglobin Beta Chain Splicing at IVS2 705 locus (AID 930).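 Also: HeLa cells stably expressing the EGFP-705 splicing reporter; GFP fluorescence per well restored by corrected splicing of the IVS2-705 intron in EGFP; % of control where 0% means no effect.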 Put shortly:
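HeLa IVS2-705 EGFP reporter cells, 500/well, compound 2 d at 37C; correct splicing yields fluorescent EGFP. Control: 500 nM antisense PNA. Read-out: total peak GFP intensity.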

A short description of assay [2]: qHTS Assay for Lipid Storage Modulators (AID 1519; calls by dose curve; as to activity change, negative = inhibition: % is scaled to controls: 0 for no effect and ±100 for the full control effect). The settings on record: Drosophila S3 cells, BODIPY lipid droplet/cell ratio, laser cytometry, cells loaded with oleic acid; for activity change, negative = inhibition: at 57.5 µM (top of the series). Put shortly:
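Cells seeded at 5,000 per well were treated with compounds over a concentration series and loaded with oleic acid (400 uM, as added). Lipid droplet fluorescence (488 nm excitation, 500-530 nm channel) was read by laser-scanning cytometry and normalized to 20 uM Triacsin C.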
On the technique in general: qHTS replaces the single test concentration by a dilution series.

Assay [3] addresses Ubiquitin carboxyl-terminal hydrolase 1 (Homo sapiens) (UniProt O94782). Kind of assay: Inhibitors of USP1/UAF1: Pilot qHTS (AID 504865).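 Also: rhodamine fluorescence freed from ubiquitin-rhodamine substrate followed over time; top concentration of the series differs between compounds; % is scaled to controls: 0 for no effect and ±100 for the full control effect; nearly all actives have a fitted effect of over 35% in size.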 In a few lines:
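Enzyme-free wells gave the negative control, while test wells held 1nM USP1/UAF1 preincubated with compound for 15 min at room temperature. Ub-Rho at 150nM final started the reaction, and fluorescence at 480/540 nm was recorded kinetically.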

The nature of assay [4]: qHTS profiling for inhibitors of Plasmodium falciparum proliferation (AID 504749).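 Also: 0% = DMSO vehicle and full inhibition = artemisinin control; nearly all actives have a fitted effect of over 60% in size.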 Particulars: P. falciparum in erythrocytes, SYBR Green DNA, 72 h, at 28.7 µM (top of the series). In a few lines: (§1)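 Readout was DNA-dye fluorescence from lysed cultures, ex 485/em 535 nm. Parasitized red cells had grown 72 h with compound; data scaled between 0.29 uM artemisinin and DMSO wells and corrected using vehicle-only plates.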

Assay [5] relates to C2A. The assay is described as above. The settings on record: P. falciparum in erythrocytes, SYBR Green DNA, 72 h; series mostly up to 12.8 µM. Put shortly: as §1
The subject of assay [6] is CP185. Described as above. The settings on record: P. falciparum in erythrocytes, SYBR Green DNA, 72 h; series mostly up to 12.8 µM. In a few lines: as §1
The test system of assay [7] is CP201. The assay is described as above. Particulars: P. falciparum in erythrocytes, SYBR Green DNA, 72 h; series mostly up to 12.8 µM. Put shortly: as §1
The test system of assay [8] is CP211. The description is as above. Particulars: P. falciparum in erythrocytes, SYBR Green DNA, 72 h; series mostly up to 12.8 µM. In a few lines:
as §1

In assay [9] the test system is CP238. The assay is described as above. Particulars: P. falciparum in erythrocytes, SYBR Green DNA, 72 h; series mostly up to 12.8 µM. Put shortly: as §1
Assay [10] deals with CP262. The description is as above. Particulars: P. falciparum in erythrocytes, SYBR Green DNA, 72 h; series mostly up to 12.8 µM. In a few lines: as §1
The test system of assay [11] is CP268. The assay is described as above. Particulars: P. falciparum in erythrocytes, SYBR Green DNA, 72 h; series mostly up to 12.8 µM. In a few lines: as §1
For assay [12], the system named is CP269. Described as above. The settings on record: P. falciparum in erythrocytes, SYBR Green DNA, 72 h; series mostly up to 12.8 µM. In a few lines:
as §1

Assay [13] relates to CP305. Described as above. Particulars: P. falciparum in erythrocytes, SYBR Green DNA, 72 h; series mostly up to 12.8 µM. Put shortly:
as §1

Assay [14] has as its system CP315. Described as above. The settings on record: P. falciparum in erythrocytes, SYBR Green DNA, 72 h; series mostly up to 12.8 µM. Put shortly:
as §1

Assay [15] has as its system CP325. The assay is described as above. Particulars: P. falciparum in erythrocytes, SYBR Green DNA, 72 h; series mostly up to 12.8 µM. In a few lines: as §1
Assay [16] deals with CP329. The assay is described as above. The settings on record: P. falciparum in erythrocytes, SYBR Green DNA, 72 h; series mostly up to 12.8 µM. In a few lines: as §1
Assay [17] deals with FAB9. Described as above. The settings on record: P. falciparum in erythrocytes, SYBR Green DNA, 72 h; series mostly up to 12.8 µM. Put shortly:
as §1

The subject of assay [18] is JCK. The description is as above. The settings on record: P. falciparum in erythrocytes, SYBR Green DNA, 72 h; series mostly up to 12.8 µM. In a few lines:
as §1

In assay [19] the test system is PC15. The assay is described as above. The settings on record: P. falciparum in erythrocytes, SYBR Green DNA, 72 h; series mostly up to 12.8 µM. In a few lines: as §1
Assay [20] deals with PC49. Described as above. The settings on record: P. falciparum in erythrocytes, SYBR Green DNA, 72 h; series mostly up to 12.8 µM. Put shortly: as §1
Setting [21] is: measured here: cell count channel max response.
[22] abbreviates: measured here: lipid channel max response.

Results filed as inconclusive are left out. Calls of active or inactive are those of the source. Unless noted, calls follow the shape of the dose curve; as a rule, active = well fitted curve in the direction sought with a large enough effect; inconclusive = small, poorly fitted or top-dose-only effect, or another doubt; inactive = no such curve, though single readings can be large; an effect the other way counts as inactive or inconclusive.

Sequence of Ubiquitin carboxyl-terminal hydrolase 1 (Homo sapiens) (O94782 whole entry, looked up): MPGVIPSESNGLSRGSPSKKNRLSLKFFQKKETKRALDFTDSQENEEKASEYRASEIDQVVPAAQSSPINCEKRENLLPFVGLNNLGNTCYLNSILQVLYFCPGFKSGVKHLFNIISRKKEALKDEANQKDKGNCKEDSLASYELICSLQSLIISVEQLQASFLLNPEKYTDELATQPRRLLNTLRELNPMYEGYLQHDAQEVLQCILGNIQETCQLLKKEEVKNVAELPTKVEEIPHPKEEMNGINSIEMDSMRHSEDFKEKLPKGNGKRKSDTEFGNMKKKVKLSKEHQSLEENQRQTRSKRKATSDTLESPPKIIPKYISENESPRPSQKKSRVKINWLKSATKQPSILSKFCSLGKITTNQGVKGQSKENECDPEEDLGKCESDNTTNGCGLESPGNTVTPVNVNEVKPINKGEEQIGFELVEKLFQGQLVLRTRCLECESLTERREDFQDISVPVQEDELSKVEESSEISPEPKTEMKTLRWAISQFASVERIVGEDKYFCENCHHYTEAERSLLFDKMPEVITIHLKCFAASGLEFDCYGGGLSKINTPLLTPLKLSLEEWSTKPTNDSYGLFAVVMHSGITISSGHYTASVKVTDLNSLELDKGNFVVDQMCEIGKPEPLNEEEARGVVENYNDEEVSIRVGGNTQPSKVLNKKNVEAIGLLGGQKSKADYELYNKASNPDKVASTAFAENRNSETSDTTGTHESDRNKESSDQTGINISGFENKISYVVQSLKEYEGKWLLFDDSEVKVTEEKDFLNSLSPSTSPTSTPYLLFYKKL

As to `CC1(C)OC2CC(=O)OC[C@@]23C1CC(=O)[C@]1(C)C3CC[C@@]2(C)C(c3ccoc3)OC(=O)C3O[C@@]321` (some centres undefined), the Potency entry in assay [1], in assay [3], in assay [5], in [6], in assay [7] and in assay [8] was “inactive” throughout. Also, the Potency result in assay [9], in assay [10], in assay [11], in assay [12], in [13] and in assay [14] was “inactive” in each case. Besides, the Potency entry in [15], in [16], in assay [17], in assay [18], in assay [19] and in [20] was “inactive” throughout. The activity change, negative = inhibition in assay [2] is 7.05% (inactive). Further, the max response is 20.2% in [2] (setting [21]) and 29.2% in assay [2] (setting [22]). Moreover, the activity, negative = inhibition is -0.282% (inactive) in [4] (parasite line A) and 13.3% (inactive) in assay [4] (parasite line B).

Turning to `Cc1cc2ccc(=O)oc2cc1OC[C@@H](O)C(C)(C)O`, in [2], the activity change, negative = inhibition is 5.47% (inactive). The max response in [2] (setting [21]) was 13%; in assay [2] (setting [22]) it was 21.2%.

Consider `CC(=O)N[C@@H]1C(O)OC(CO)C(O)C1O` (some centres undefined), for which the Potency result in assay [1], in [3], in assay [5], in assay [6], in assay [7] and in [8] was “inactive” each time. For the same compound, the Potency result in [9], in assay [10], in assay [11], in [12], in assay [13] and in assay [14] was “inactive” throughout. Further, the Potency entry in assay [15], in [16], in [17], in assay [18], in [19] and in [20] was “inactive” in each case. Further, the activity change, negative = inhibition in assay [2] is 4.62% (inactive). Further, the max response stood at 4.28% in assay [2] (setting [21]) and 11.6% in assay [2] (setting [22]). Also, the activity, negative = inhibition in assay [4] (parasite line A) was 3.66% (inactive); in assay [4] (parasite line B), 14.7% (inactive).

Consider `CN(C)CCCOC1C(C(O)CO)OC2OC(C)(C)O[C@@H]21` (some centres undefined), for which the Potency entry in assay [1], in [3], in assay [5], in assay [6], in assay [7] and in [8] was “inactive” throughout. Besides, the Potency entry in assay [9], in assay [10], in assay [11], in [12], in assay [13] and in assay [14] was “inactive” throughout. In addition, the Potency result in [15], in assay [16], in [17], in assay [18], in [19] and in assay [20] was “inactive” in each case. Moreover, the activity change, negative = inhibition in [2] is 4.25% (inactive). For the same compound, the max response in [2] (setting [21]) turned out to be 11.4%; in [2] (setting [22]) it was 18.7%. The activity, negative = inhibition in assay [4] (parasite line A) is 6.96% (inactive); in assay [4] (parasite line B) it was 11.3% (inactive).

For `Cc1cc(O)c(C=O)c2c1C(=O)Oc1c(COC(=O)/C=C/C(=O)O)c(O)c(C(=O)O)c(C)c1O2`, the Potency result in [1] is “inactive”. Besides, the activity change, negative = inhibition in [2] is 4.28% (inactive). Besides, the max response in [2] (setting [21]) is 6.76%; in [2] (setting [22]), 3.61%.

For the compound `CC1C2CCC3C4CC=C5CC(N(C)C)CC[C@@]5(C)C4CC[C@@]32CN1C` (some centres undefined), the Potency result in [1], in [3], in [5], in [6], in assay [7] and in assay [8] was “inactive” each time. Further, the Potency result in assay [9], in [10], in [11], in assay [12], in assay [13] and in assay [14] was “inactive” throughout. For the same compound, the Potency entry in assay [15], in assay [16], in assay [17], in assay [18], in assay [19] and in assay [20] was “inactive” each time. The activity change, negative = inhibition in assay [2] was 6.04% (inactive). Also, the max response in [2] (setting [21]) was determined as 14%; in assay [2] (setting [22]), 22.7%. For the same compound, the results for the activity, negative = inhibition in [4] (parasite line A) and in assay [4] (parasite line B) were 2.63% (inactive) and 0.451% (inactive), respectively.

For the origin of these results see PubChem BioAssay (NCATS).
